# TEAD-YAP block – TEAD-YAP interaction inhibition; HEK-TIYL cells, TEAD-Gal4/YAP UAS-luciferase luminescence; inhibition, % at 9.12 µM; 1.4% of 640,000 active; AID 1259422; in the data active means inhibition above about 32%;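 further: 0% = median of test compound wells and 100% = reference inhibitor wells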
# GPR151 activ – activates the human receptor GPR151; Q8TDV0; 1% of 650,000 active; activation, % at 11.2 µM; PathHunter beta-arrestin GPR151 cells, luminescence; in the data active means activation above about 4.9%;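 further: 0% = median of compound wells and 100% = cells with positive control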
# Target sequence (Q8TDV0 whole entry, looked up): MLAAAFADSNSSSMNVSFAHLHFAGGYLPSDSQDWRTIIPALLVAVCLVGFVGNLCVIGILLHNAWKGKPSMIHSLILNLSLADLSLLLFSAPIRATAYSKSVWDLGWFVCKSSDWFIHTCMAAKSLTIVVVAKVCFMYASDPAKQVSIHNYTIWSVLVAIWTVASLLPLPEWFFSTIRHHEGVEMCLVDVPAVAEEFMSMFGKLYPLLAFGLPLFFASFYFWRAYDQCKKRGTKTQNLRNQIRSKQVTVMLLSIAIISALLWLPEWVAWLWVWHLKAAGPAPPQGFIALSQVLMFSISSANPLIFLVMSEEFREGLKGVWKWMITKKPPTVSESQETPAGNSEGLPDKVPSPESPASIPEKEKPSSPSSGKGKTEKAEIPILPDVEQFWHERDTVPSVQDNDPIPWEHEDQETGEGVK
# MITF inh – blocks human microphthalmia-associated transcription factor; O75030; 0.91% of 650,000 active; AID 1259374; inhibition, % at 2.6 µM; AlphaScreen MITF homodimerization, bead proximity signal; in the data active means inhibition above about 50%;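 further: 0% = vehicle wells with protein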
# FBW7 activator – human FBW7 E3 ligase activation, primary screen; AlphaScreen FBW7–phospho-cyclin E peptide binding, activator screen; Q969H0; AID 1259310; normalized activity (activation), % at 26.1 µM; 0.13% of 650,000 active; in the data active means normalized activity above about 1.9%;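 further: purified mutant Fbw7 with reduced substrate affinity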
# MITF inh conf – human MITF inhibition, confirmation; inhibition, % at 2.6 µM; 16% of 4,700 active; AlphaScreen MITF homodimerization, biotin/His-MITF beads; shares compounds with MITF inh;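 active means inhibition above a cutoff derived from the DMSO control wells, cut at about 28% in these data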;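 further: 0% = MITF dimer wells with DMSO only; inhibitors lower the bead chemiluminescence by keeping MITF from dimerizing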
# AlphaScreen DR – AlphaScreen optical interference, dose response counter-screen; shares compounds with MITF inh; 6% of 480 active; IC50, µM; AID 1259373; AlphaScreen optical interference counterscreen, cell-free; call rule not given here
# AlphaScreen intf2 – counter-screen: compounds optically interfering with AlphaScreen | LysRS AlphaScreen counterscreen, signal interference, triplicate | AID 1259376 | shares compounds with MITF inh | 7.6% of 4,700 active | inhibition, % at 2.6 µM;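 active means inhibition above a cutoff derived from the DMSO control wells, cut at about 30% in these data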
# The depositor's hits bear a star; x = no result given; ! = repeats disagree. Hits are enriched below; roughly 3.5% of the tested compounds scored in any of these assays.
SMILES,TEAD-YAP block,GPR151 activ,MITF inh,FBW7 activator,MITF inh conf,AlphaScreen intf2,others
Fc1ccccc1CN1CCN(Cc2cccc3ccccc23)CC1,-11.8,-0.7,73.8*,-0.2,18.9,-3.8,
Cc1nc2sccn2c1C(=O)C(=O)Nc1nc(-c2ccccc2)cs1,5.9,0.7,14.4,-0.2,x,x,
CC(C)COc1ccc(C(=O)N/C(=C/c2cccc([N+](=O)[O-])c2)C(N)=O)cc1,-5.5,-0.6,10.8,-0.1,x,x,
c1ccc2c(CN3CCN(Cc4c[nH]c5ccccc45)CC3)cccc2c1,17.5,0.6,74.5*,0.0,-7.1,7.4,
C/C(=N\N1CCOCC1)c1ccc(-n2ccnc2)cc1,-3.3,-0.1,76.5*,-0.1,7.8,-2.0,
CCc1ccc(NC(=O)C2CC=CCC2C(=O)O)cc1 (configuration not stated),6.0,-0.1,83.3*,0.8,7.0,8.1,
COc1ccccc1-c1nnc2sc(-c3cc(OC)c(OC)c(OC)c3)nn12,2.5,-1.0,5.2,0.0,x,x,
OCCC1CCCCN1c1ccnc2c(-c3cccc4ccccc34)cnn12 (configuration not stated),-29.5,-1.2,-33.4,0.0,x,x,
Nc1c(C(=O)NCCc2ccccc2)sc(=S)n1CCc1ccccc1,4.4,1.4,5.4,-0.2,x,x,
CC(CCc1ccccc1)NC(=O)CCn1c(=O)[nH]c2ccccc2c1=O (configuration not stated),11.6,-0.6,9.6,0.6,x,x,
COc1ccccc1CN1CCN(C(=O)c2ccncc2)CC1,1.0,-0.6,65.1*,-0.2,-9.0,-3.8,
O=C(N/C(=C\c1cccc([N+](=O)[O-])c1)C(=O)N1CC2CC(C1)c1cccc(=O)n1C2)c1ccccc1F (configuration not stated),4.7,-0.5,-3.5,-0.2,x,x,
COc1ccc(-c2cn3c(NC(=O)c4ccccc4)c(C)nc3cn2)cc1,-0.2,-0.6,13.6,0.5,x,x,
COc1ccc(C(=O)Nc2sc(C)c(C)c2C#N)cc1[N+](=O)[O-],5.8,-1.1,74.3*,0.1,-5.8,-5.8,
COc1ccc(CN2CCN(Cc3ccc(C)cc3)CC2)cc1OC,7.8,0.4,67.4*,0.0,7.0,-7.2,
c1ccc(-c2nc(NCCN3CCOCC3)c3ncn(-c4ccccc4)c3n2)cc1,28.3,0.4,16.1,0.3,x,x,
CC1=NN(c2ccc(C)cc2)C(=O)/C1=C\N(C)C,-4.8,-1.6,1.4,0.0,x,x,
COC(=O)c1ccccc1OCCCCN1CC(C)OC(C)C1 (configuration not stated),0.8,0.2,62.5*,0.0,0.8,14.2,
CN1CCc2c1nc1ccccc1c2NC(=O)CNC1CC1,-7.2,-0.5,52.9*,-0.1,16.1,24.2,
Cc1nnc(SCC(=O)Nc2nc3c(s2)CC(C)CC3)s1 (configuration not stated),-16.4,0.4,1.6,-0.1,x,x,
O=c1[nH]c2nc(/C=C/CCCO)cnc2n1CC1CC1,-11.6,0.4,-4.0,-0.2,x,x,
CN(C)c1cccc(Nc2cc(C(=O)NCCc3ccc(O)cc3)c3ccccc3n2)c1,0.4,0.8,69.8*,0.1,-2.8,3.0,
O=C(c1ccco1)N1CCN(C2CCN(Cc3ccccc3)CC2)CC1,-4.9,0.5,59.9*,-0.3,-9.0,3.8,
COC(=O)C1=C(C)N(c2cccc(OC)c2)C(=O)C1,2.5,0.9,-17.6,-0.1,x,x,
CCCCNC(=O)CSCc1nc(-c2ccc(C)cc2)oc1C,4.3,2.1,18.4,0.6,x,x,
SMILES,TEAD-YAP block,GPR151 activ,MITF inh,FBW7 activator,MITF inh conf,AlphaScreen intf2,others
CN1CCN(CC(=O)Nc2c3c(nc4ccccc24)N(C)CC3)CC1,6.8,-0.1,78.7*,-0.1,-8.1,-2.6,
COCCCNCCOCCOc1c(C)cc(C)cc1C,6.0,0.0,37.6,-0.1,x,x,
O=C(O)CCCC[C@H]1SC[C@H]2NC(=O)N[C@H]21,-11.8,1.4,116.8*,-0.5,122.8*,100.6*,
CC(=O)c1ccc(N2CCN(Cc3cccs3)CC2)cc1,-19.2,0.3,55.8*,-0.1,5.0,-0.1,
Cc1cccc(N2CCN(C(=O)/C=C\C(=O)O)CC2)c1C,0.5,-1.7,69.0*,-0.5,53.5*,10.5,AlphaScreen DR=>6.48
O=C(NCc1cccnc1)c1ccnc(N2CCc3ccccc3C2)c1,-1.3,0.4,19.7,0.3,x,x,
COc1cc(CN2CCN(C(=O)c3ccc(F)cc3)CC2)cc(OC)c1O,-0.2,-0.1,53.4*,-0.1,-4.6,1.8,
c1ccc(COc2ccc(OCCN3CCCC3)cc2)cc1,-20.8,-0.1,6.4,-0.1,x,x,
O=[N+]([O-])c1ccc(O)c2ncccc12,6.5,0.0,72.9*,-0.3,83.4*,100.6*,
CCCCCC(O)(CCCCC)C(=O)NN1CCCCC1,-1.2,0.6,72.5*,-0.1,-3.2,-0.6,
N#Cc1ccc(NC(=O)CN2C(=O)C3CCCN3C(=O)c3ccccc32)cc1 (configuration not stated),-7.9,-0.2,72.0*,0.2,-22.9,-0.3,
COc1ccc2oc(-c3ccc(Cl)cc3)cc(=O)c2c1,-29.1,0.4,4.9,-0.1,x,x,
O=C(O)CC(Nc1nc(-c2ccccc2)nc2ccccc12)C(=O)O (configuration not stated),-2.5,0.0,3.9,-0.1,x,x,
COc1ccc(CN2CCC(C(=O)NC(C)c3ccccc3)CC2)c(OC)c1 (configuration not stated),7.4,-0.3,50.7*,0.4,10.2,16.5,
COc1ccccc1N1CCN(C2CCN(Cc3cccc(F)c3)CC2)CC1,2.3,0.3,61.7*,-0.1,0.5,-0.1,
CCOc1ccc(C2Oc3c(cccc3OC)C=C2[N+](=O)[O-])cc1OC (configuration not stated),13.7,-0.8,11.9,0.6,x,x,
COc1cc(CN2CCN(S(C)(=O)=O)CC2)ccc1OCc1ccccc1,6.0,1.6,54.4*,0.1,1.5,10.6,
O=C(Nc1ccc(O)c(-c2nc3cc(NC(=O)C4CCCCC4)ccc3o2)c1)C1CCCCC1,-2.3,-0.3,15.6,0.3,x,x,
CCc1cccc(OCC(O)CNCc2cccnc2)c1 (configuration not stated),2.6,1.2,76.2*,-0.1,-13.8,17.8,
Cc1cc(C(F)(F)F)nc(SCC(=O)Nc2sc3c(c2C#N)CCC(C(C)(C)C)C3)n1 (configuration not stated),-3.8,-0.2,-14.4,0.0,x,x,
Cc1c(C(=O)NCC2CCCO2)cnn1-c1nc2c(c(=O)[nH]1)CCCC2 (configuration not stated),4.2,-0.9,6.7,-0.5,x,x,
CCOc1ccc(/C=C(/C#N)C(=O)Nc2ccc(O)cc2)cc1OCC,15.2,0.4,-2.0,-0.1,x,x,
Nc1ccc2oc(-c3ccccc3)nc2c1,-35.2,-4.3,1.5,-0.1,x,x,
CC(C)C[C@@H]1NC(=O)[C@H]2CN(C(=O)NC3CCCCC3)CCN2C1=O,10.5,-1.1,79.7*,-0.2,75.0*,-13.1,AlphaScreen DR=>6.48
CS(=O)(=O)Nc1ccc(-c2cnc3cccc(N(C(=O)c4ccccn4)C(=O)c4ccccn4)c3c2)cc1,-14.1,-0.2,65.6*,-1.4,35.9*,54.5*,
COC(=O)c1ccc(C(=O)Nc2nc3c(s2)CCCC3)cc1,-76.9,-4.1,-9.9,0.0,x,x,
CN(C)c1cccc(Nc2ccc(-c3ccccc3C=O)cn2)c1,-15.6,0.2,62.5*,-1.5,55.5*,61.3*,
O=C(c1ccc(F)cc1)N1CCN(Cc2cccnc2)CC1,0.9,-0.9,71.9*,0.1,8.3,6.0,
CCCSc1nc(N2CCCCC2)c2c(c1C#N)CCCC2,-3.5,0.0,65.7*,0.0,-7.0,-5.0,
Nc1cc(S(=O)(=O)O)c2cccc(S(=O)(=O)O)c2c1,-11.6,1.6,13.9,0.8,x,x,

# Compound activity from PubChem.
